Measured values reported in PubChem BioAssay (NCATS).
Results filed as inconclusive are left out. The source made the active and inactive calls. Calls follow the shape of the dose curve; as a rule, active = well fitted curve in the direction sought with a large enough effect; inconclusive = small, poorly fitted or top-dose-only effect, or another doubt; inactive = no such curve, though single readings can be large; an effect the other way counts as inactive or inconclusive.

Columns and labels:
[1] = target: Metallo-beta-lactamase type 2 (Klebsiella pneumoniae) (UniProt C7C422); assay: qHTS to identify inhibitors of the New Delhi Metallo-beta-lactamase (NDM): assay validation screen against the NCATS LOPAC Collection (AID 1794843); settings: NDM-1 enzyme, nitrocefin hydrolysis, absorbance 485 nm; series mostly up to 38.4 µM;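 also: nitrocefin turnover by NDM-1 measured as 485 nm absorbance at plateau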
Outline: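 Enzyme 2 nM final, 50 mM HEPES pH 7.0, 1 uM ZnSO4, 0.01% Tween20; cpds in DMSO, preincub w/ enzyme; + nitrocefin (50 uM stock); A485 at plateau; no-enzyme column as blank.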

[2] = target: Glutathione peroxidase 1 (Homo sapiens) (UniProt P07203); assay: Primary qHTS Assay for Inhibitors of Recombinant Selenoprotein Glutathione Peroxidase 1 (GPX1) (AID 1845191); settings: recombinant GPX1, GR-coupled NADPH fluorescence, 15 min; series mostly up to 48.8 µM; also: nearly all actives have a fitted effect of over 65% in size
Outline: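 10 nM GPX1 + cpd, 30 min RT; start w/ 1 mM GSH, 0.5 mM cumene hydroperoxide, 0.5 mM NADPH, 100 nM GR, 0.01% BSA; buffer 50 mM Tris-HCl pH 7.5, 2 mM EDTA, 150 mM NaCl; Fl 340/450, 0 & 15 min.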

[3] = target: Phospholipid hydroperoxide glutathione peroxidase GPX4 (Homo sapiens) (UniProt P36969); assay: Primary qHTS Assay for Inhibitors of Recombinant Selenoprotein Glutathione Peroxidase 4 (GPX4) (AID 1845192); settings: recombinant GPX4, GR-coupled NADPH fluorescence, 15 min; series mostly up to 50 µM; also: nearly all actives have a fitted effect of over 65% in size
Outline: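 NADPH consumption, followed by fluorescence at 340/450 nm between 0 and 15 min, reports GPX4 activity via coupled glutathione reductase (100 nM). Enzyme 200 nM was pre-exposed to compound 30 min; 0.5 mM cumene hydroperoxide and 1 mM GSH served as substrates.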

Measured: Potency

Chain of Phospholipid hydroperoxide glutathione peroxidase GPX4 (Homo sapiens) (P36969 whole entry, looked up): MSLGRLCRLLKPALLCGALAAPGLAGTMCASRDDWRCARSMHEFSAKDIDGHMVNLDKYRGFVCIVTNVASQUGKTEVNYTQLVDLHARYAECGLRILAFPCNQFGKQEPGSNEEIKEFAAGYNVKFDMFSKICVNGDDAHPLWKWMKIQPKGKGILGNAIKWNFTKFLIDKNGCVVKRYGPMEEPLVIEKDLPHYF
Chain of Glutathione peroxidase 1 (Homo sapiens) (P07203 whole entry, looked up): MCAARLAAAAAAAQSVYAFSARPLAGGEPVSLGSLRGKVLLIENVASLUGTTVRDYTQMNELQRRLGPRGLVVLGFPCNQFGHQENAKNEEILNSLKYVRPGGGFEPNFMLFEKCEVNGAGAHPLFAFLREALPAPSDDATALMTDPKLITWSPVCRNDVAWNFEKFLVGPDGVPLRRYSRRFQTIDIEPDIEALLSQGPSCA
Chain of Metallo-beta-lactamase type 2 (Klebsiella pneumoniae) (C7C422 whole entry, looked up): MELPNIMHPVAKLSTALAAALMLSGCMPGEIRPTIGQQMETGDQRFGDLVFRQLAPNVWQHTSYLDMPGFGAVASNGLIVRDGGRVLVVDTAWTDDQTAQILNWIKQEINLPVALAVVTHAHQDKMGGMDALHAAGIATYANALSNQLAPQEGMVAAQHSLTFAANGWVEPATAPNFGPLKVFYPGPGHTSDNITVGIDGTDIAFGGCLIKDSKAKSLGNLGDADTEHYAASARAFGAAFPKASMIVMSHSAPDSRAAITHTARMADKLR

NCC(O)C1CCCCCCC1 (stereo not given)
inactive: all assays above

CCCCCC(O)CCCC(=O)O (stereo not given)
inactive: all assays above

Nc1ccc(CCNc2ncnc3c2ncn3C2OC(CO)C(O)C2O)cc1 (stereo not given)
inactive: all assays above

CN1CC(O)C(O)C(O)C1CO (stereo not given)
inactive: all assays above

O=C(O)C1=CCCN(CCON=C(c2ccccc2)c2ccccc2)C1
inactive: all assays above

C=CCN1CCc2cc(O)c(O)cc2C(c2ccccc2)C1 (stereo not given)
inactive: all assays above

CC(C)[C@@H]1CC[C@@H](C)C[C@@H]1P(=O)(c1ccccc1)c1ccccc1
inactive: all assays above

O=c1cc(O)cc(/C=C/c2ccc(O)c(O)c2)o1
inactive: all assays above

C[C@@]1(C2CCCC2)Cc2cc(OCC(=O)O)c(Cl)c(Cl)c2C1=O
inactive: all assays above

NCCNS(=O)(=O)c1cccc2c(Cl)cccc12
inactive: all assays above

CCCCCC[C@@H]([C@@H](C)O)n1cnc2c(N)ncnc21
inactive: all assays above

NC1(C(=O)O)CCc2cc(C(=O)O)ccc21 (stereo not given)
inactive: all assays above

Cn1c(=O)[nH]c2ncn(C)c2c1=O
inactive: all assays above

CSC(=N)N
inactive: all assays above

O=C(O)C1=CCCNC1
inactive: all assays above

COc1ccc(C(=O)NCc2cccnc2)cc1C(=O)NCc1cccnc1
inactive: all assays above

CC(C)(C)NCC(O)COc1cccc2[nH]c(=O)[nH]c12 (stereo not given)
inactive: all assays above

COc1cc(CNC(=O)CCCCCCC(C)C)ccc1O
inactive: all assays above

C[C@H](O)C(=O)C1=Nc2c(nc(N)[nH]c2=O)NC1
inactive: all assays above

CCCn1c(=O)c2[nH]c(C3CCCC3)nc2n(CCC)c1=O
inactive: all assays above

COc1ccc2c(c1)c(CC(=O)O)c(C)n2Cc1ccc(Cl)cc1
inactive: all assays above

O=c1onc2cnc3ccccc3n12
inactive: all assays above

O=C(O)CCC(=O)N1CCCC1C(=O)O (stereo not given)
inactive: all assays above

NCCCCN=C(N)N
inactive: all assays above

[N-]=[N+]=Nc1ccc(C(=O)CSC[C@H](NC(=O)CC[C@H](N)C(=O)O)C(=O)NCC(=O)O)cc1
inactive: all assays above

NCCC1CCCC(CCN)N1 (stereo not given)
inactive: all assays above

CCCc1c(OCCCOc2ccc(OCC(=O)O)cc2)ccc(C(C)=O)c1O
inactive: all assays above

C[C@@H](NCCc1ccc(O)cc1)[C@@H](O)c1ccc(O)cc1
inactive: all assays above

NCCS(=O)O
inactive: all assays above

CCn1c(=O)[nH]c2cc(Cl)c(Cl)cc21
inactive: all assays above

N=S(=O)(O)Cc1noc2ccccc12
inactive: all assays above

CC(=O)O[C@H]1Cc2ccccc2N(C(N)=O)c2ccccc21
inactive: all assays above

N[C@@H](Cc1ccc(O)c(I)c1)C(=O)O
inactive: all assays above

O=c1[nH]c2cc(Cl)ccc2c(O)c1-c1ccc(Oc2ccccc2)cc1
inactive: all assays above

O=C(O)c1ccccc1Nc1cccc(OCc2ccc3ccccc3n2)c1
inactive: all assays above

Nc1nc2[nH]c(=O)cnc2c(=O)[nH]1
inactive: all assays above

NC(N)=NC(N)=Nc1ccccc1
inactive: all assays above

Cc1cccc(C2CN(C)CCc3c2cc(O)c(O)c3Cl)c1 (stereo not given)
inactive: all assays above

O=C(O)C1=CCNCC1
inactive: all assays above

CNc1ncnc2c1ncn2[C@H]1C[C@H](OP(=O)(O)O)[C@@H](COP(=O)(O)O)O1
inactive: all assays above

CC1CCN=C(N)S1 (stereo not given)
inactive: all assays above

CC(C)NCC(O)COc1ccc(CC(N)=O)cc1 (stereo not given)
inactive: all assays above

c1ccc(CN2CCC3(CCCc4ccccc43)CC2)cc1
inactive: all assays above

CC(C)(C)c1ccc(/C=C/C(=O)Nc2ccc3c(c2)OCCO3)cc1
inactive: all assays above

Oc1ccc(Cn2cc[nH]c2=S)cc1
inactive: all assays above
